# Mdm2-MdmX inh: inhibitors of human Mdm2/MdmX interaction; SaOS-2 split-luciferase Mdm2/MdmX complementation, luminescence; inhibition, % at 8 µM; 3% of 330,000 active; AID 485346;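 active means inhibition of at least 50% at 8 µM in the primary screen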
# Bfl-1 A1 inh: inhibitors of the anti-apoptotic protein A1, read as caspase activation; MEF A1-2A-BIM cells, Caspase-Glo 3/7 luminescence, 3 h; percent of clofoctol response, vehicle zero; caspase activation, % (test concentration not listed); 0.066% of 330,000 active; AID 2462;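 active means over half of replicate activation scores above 10%, or exactly half above 10 with the replicate mean above 10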
# NTR1 ag: agonists of human neurotensin receptor NTR1 | NTR1-U2OS beta-arrestin-GFP spot imaging, agonist mode | activation, % at 20 µM | 0.17% of 330,000 active | P30989 | AID 493036;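 active means activation at or above 40% of the spot to cytoplasm intensity ratio, with at least 20 cells analyzed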;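 further: 0% = DMSO without peptide and 100% = 100 nM NTR1 peptide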
# Target sequence (P30989 whole entry, looked up): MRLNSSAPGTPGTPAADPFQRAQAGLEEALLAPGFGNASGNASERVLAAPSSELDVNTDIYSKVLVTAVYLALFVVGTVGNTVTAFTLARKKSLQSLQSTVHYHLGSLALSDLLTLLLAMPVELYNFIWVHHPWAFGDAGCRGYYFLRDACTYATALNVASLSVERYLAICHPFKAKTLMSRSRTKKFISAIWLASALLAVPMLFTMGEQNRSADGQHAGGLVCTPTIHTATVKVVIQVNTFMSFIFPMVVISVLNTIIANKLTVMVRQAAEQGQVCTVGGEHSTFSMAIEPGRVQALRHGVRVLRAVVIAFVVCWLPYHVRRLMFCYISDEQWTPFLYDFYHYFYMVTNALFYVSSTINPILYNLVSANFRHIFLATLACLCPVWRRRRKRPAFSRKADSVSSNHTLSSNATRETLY
# Jurkat NFkB inh: lowers PMA/ionomycin-induced NF-kB signal in Jurkat cells; PMA/ionomycin-induced NF-kB luciferase reporter, luminescence; inhibition, % at 4 µM; 0.53% of 330,000 active; AID 435003; in the data active means inhibition above about 50%
# 697 NFkB inh: lowers PMA/ionomycin-induced NF-kB signal in 697 B cells; 697 B-cell NF-kB luciferase reporter, 16 h; inhibition, % at 4 µM; 0.33% of 330,000 active; AID 435022; in the data active means inhibition above about 35%
# Beta cell apopt: beta cell apoptosis inhibition. INS-1E cytokine-induced death, ATP luminescence, 48 h; percent of positive-control rescue, neutral wells zero. protection from apoptosis, % (no concentration beside the values). 0.8% of 300,000 active;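 active means Every replicate reaches about 75%, or at least half do and their mean reaches it too, limit read from the data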;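 further: 0% = cytokine-treated negative control wells and 100% = positive control rescue; higher means more ATP so stronger rescue from cytokine killing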
# Mdm2 MdmX conf: human Mdm2/MdmX binding inhibition, confirmed. 55% of 10,000 active. inhibition, % at 8 µM. shares compounds with Mdm2-MdmX inh. luminescent assay; in the data active means inhibition above about 40%
# FLuc counter: counter-screen for Mdm2/MdmX inhibitors: full-length luciferase. shares compounds with Mdm2-MdmX inh. SaOS-2 full-length luciferase counterscreen, luminescence. inhibition, % at 8 µM. 77% of 6,200 active. AID 504607;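 active means mean inhibition at 8 µM reaching about 37%, which flags the compound as non-specific, limit read from the data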;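 further: p53-null SaOS-2 cells with luciferase driven by a doxycycline-inducible promoter; compound on cells about two nights before reading with doxycycline added after day one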
# NTR1 ag confirm: confirmation of agonists of human NTR1; shares compounds with NTR1 ag; 38% of 480 active; activation, % at 20 µM; AID 504550; NTR1-U2OS beta-arrestin-GFP translocation imaging;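 active means mean activation at 20 µM of at least 40%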;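 further: 0% = DMSO without peptide and 100% = 100 nM NTR1 peptide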
# * = called active by the depositor; . = no result given. Only some compounds are listed: those with a hit (about 3.8% of all), similar ones and a draw of the others.
SMILES,Mdm2-MdmX inh,Bfl-1 A1 inh,NTR1 ag,Jurkat NFkB inh,697 NFkB inh,Beta cell apopt,Mdm2 MdmX conf,FLuc counter,NTR1 ag confirm
COc1ccc(NC(=O)CN(C)C(=O)c2cc(CN3C(=O)c4ccccc4C3=O)ccc2OC)cc1,8,1,-1,7,25,.,.,.,.
O=C(OC1CCOC1=O)C1CCN(S(=O)(=O)c2c(Cl)cccc2Cl)CC1 (centres undefined),26,1,22,13,8,5,.,.,.
Cc1cc(C)n(-c2nc(N(c3ccccc3)c3ccccc3)nc(-n3nc(C)cc3C)n2)n1,100*,1,84*,16,-32,.,100*,58*,75*
O=C(CSc1nc2ccccc2c(=O)n1CC1CCCO1)Nc1ccccc1Cl (centres undefined),-1,0,3,-1,10,0,.,.,.
C[C@@H]1CN([C@H](C)CO)C(=O)c2cc(NS(=O)(=O)c3ccc(F)cc3)ccc2O[C@@H]1CN(C)Cc1ccc(Cl)c(Cl)c1,78*,.,40,-12,-11,.,57*,50*,39
COc1ccc(Cn2cc3c(-c4ccc(F)cc4)nnc-3c3cc(OC)c(OC)cc32)cc1,100*,0,46*,7,11,100*,96*,68*,78*
O=C(CNC(=O)C1CCCCC1)OCC(=O)c1cccc(Cl)c1,-6,-1,-1,-6,-11,-6,.,.,.
CC1CCCC(NCC(O)COC(c2ccc(F)cc2)c2ccc(F)cc2)C1C (centres undefined),98*,0,52*,-4,-6,44,78*,49*,27
O=C1/C(=C/c2ccc(O)cc2)SC(=S)N1Cc1cccnc1,17,-1,1,9,-2,0,.,.,.
Cc1ccc(NS(=O)(=O)c2ccc(Cl)c(NC(=S)NC(=O)C3CCCCC3)c2)cc1Cl,72*,0,55*,-6,1,102*,24,.,17
O=C(Nc1cc(S(=O)(=O)N2CCOCC2)ccc1O)c1ccc(NS(=O)(=O)c2ccc(Cl)s2)cc1,1,0,0,14,20,-7,.,.,.
Cc1cc(Cl)ccc1OC(C)C(=O)Nc1cnn(CCCC(=O)O)c1 (centres undefined),-8,0,-1,2,1,3,.,.,.
CCOc1ccc(N/C=C/C(=O)c2ccc(C)cc2)c([N+](=O)[O-])c1,-83,-1,4,-117,-115,3,.,.,.
CC(C)(C)OC(=O)N1CSC[C@H]1C(=O)NC[C@H](CC(=O)O)c1ccc(Cl)cc1,-9,0,2,0,-7,-3,.,.,.
c1ccc(CNc2c(-c3cccc(SC4CCCCC4)c3)nc3ccccn23)cc1,71*,1,40*,-15,-19,124*,-1,.,4
CCCCNc1c(-c2ccc(OC)c(SC(C)CC)c2)nc2ccc(C)cn12 (centres undefined),89*,-2,51*,9,5,120*,37,.,72*
Cc1cccc(NC(=O)c2nc[nH]c2C(=O)N[C@@H](Cc2ccccc2)C(=O)OC(C)(C)C)c1,64*,0,51*,-1,-23,13,26,.,53*
N#CC1=C(c2ccccc2)/C(=C/c2ccccc2)OC1=O,100*,-2,66*,19,6,1,75*,49*,87*
CC(C)C[C@H]1CN=C(Nc2ccccc2)N1CC1CCC(C(C)(C)C)CC1 (some centres undefined),100*,1,42*,42,-16,111*,39,21,57*
Cc1ccc(-c2oc3ccccc3c(=O)c2OCC(=O)O)cc1,-5,1,1,9,1,-5,.,.,.
Cn1c(CN2CCN(c3ccc(Cl)cc3)CC2)nc2ccccc21,11,1,2,3,16,-19,.,.,.
Cc1ccc(N2CCN(C(=O)C3CCCN(c4ncnc5c4nc4n5CCCCC4)C3)CC2)c(C)c1 (centres undefined),72*,-1,73*,5,-55,11,39,56*,29
O=C(COC(=O)/C=C/C(=O)OCC(=O)NC12CC3CC(CC(C3)C1)C2)NC12CC3CC(CC(C3)C1)C2,94*,0,85*,20,-15,-19,40,68*,40*
Oc1ccccc1/C=N/Nc1cc(N2CCCC2)nc(N2CCCC2)n1,50,-1,40*,8,-27,16,30,.,27
CCc1nc2ccccc2c(C(=O)OCC(=O)Nc2cccc(S(=O)(=O)N3CCOCC3)c2)c1C,66*,2,60*,32,4,0,75*,45*,65*
SMILES,Mdm2-MdmX inh,Bfl-1 A1 inh,NTR1 ag,Jurkat NFkB inh,697 NFkB inh,Beta cell apopt,Mdm2 MdmX conf,FLuc counter,NTR1 ag confirm
Cn1c(/C=C/c2ccccc2)nc2ccccc2c1=O,-25,-4,2,-56,-44,9,.,.,.
CCCCCc1cc(=O)oc2c(C(CCN3CCCC(C)C3)c3ccc(N(C)C)cc3)c(OC)cc(OC)c12 (centres undefined),96*,0,51*,19,9,63,27,.,53*
Cc1ccccc1NC(=O)Cn1nnc(-c2ccc(CN3CCC(C)CC3)cc2)n1,-3,0,0,-9,2,-1,.,.,.
COc1ccc(S(=O)(=O)N2CC(C(=O)O)Oc3ccccc32)cc1 (centres undefined),-17,0,1,8,0,3,.,.,.
Cc1ccc(C(=O)Nc2ncc(Cc3ccc(F)cc3)s2)o1,-161,-5,5,-26,6,-1,.,.,.
Cc1nn(CC(=O)Nc2ccc(N3CCOCC3)cc2)c(C)c1Cl,25,1,1,2,11,4,.,.,.
COc1ccc(-c2sc3cc(OC)c(OC)cc3c2-c2ccc(O)cc2)cc1,53*,0,51*,-8,-16,8,32,.,7
CC(C)Cc1ccc(CN2CCCC(NC(=O)CCN3CCOCC3)C2)cc1 (centres undefined),8,0,0,11,15,3,.,.,.
CCCc1cc(=O)[nH]c(SCC(=O)N2CCCCCC2)n1,14,1,0,-4,5,1,.,.,.
CCOC(=O)COc1ccc(/C=C/[N+](=O)[O-])c(OCC(=O)OCC)c1,100*,0,74*,2,-2,10,70*,24,69*
CN(C)c1ccc(-n2cccc2/C=C/[N+](=O)[O-])cc1,65*,-1,63*,0,17,21,34,.,66*

# Bioassay records: PubChem, several laboratories
